Several values for one entry are separate records, joined by “and”; a condition that tells them apart may be missing. Equal entries are not always repeated. The whole screen tested about 63,000 compounds, of which about 1,100 (1.7%) were called active. This excerpt belongs to a sample that is enriched for actives. Results with a measured potency or affinity are listed apart. Values without a mark were called inactive.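 The calls were made as follows: active = compounds whose percent cytotoxicity in the single-dose primary screen, scaled between solvent and toxic-drug controls, exceeds 50; inactive = the rest.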
Assay: viability loss of HPDE-C7K cells – cell-based, fluorescence, HTS, primary screen (AID 431);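 also: 0% = DMSO solvent wells and 100% = doxorubicin-treated wells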
Conditions: HPDE-C7K KRASV12 cells, Alamar Blue viability, 48 h; at 10 µM; hits give high values
`N#Cc1nc(-c2ccco2)oc1NCc1ccc(F)cc1` showed a cytotoxicity of 10.2%.
`N#CC(C(=O)OC1CCCCC1)c1nc2ccccc2nc1N1CCCCC1` (stereo unspecified) showed a cytotoxicity of 5.4%.
For `CCCC(c1nnnn1CC1CCCO1)N1CCN(c2cc(Cl)ccc2C)CC1` (stereo unspecified), the cytotoxicity was 61.1% (active).
`COc1ccc(N2CCN(Cc3nc(N)nc(Nc4ccc(C)c(Cl)c4)n3)CC2)cc1` gave a cytotoxicity of 19.1%.
For `Cc1ccc(-c2nnn(CC(=O)Nc3ccc(S(=O)(=O)N4CCC(C)CC4)cc3)n2)cc1`, the cytotoxicity was -2.5%.
Work on `O=C(O)c1oc2ccccc2c1-n1cccc1` yielded a cytotoxicity of 7.2%.
Work on `Cc1oc2cc(O)ccc2c(=O)c1Oc1ccccc1` yielded a cytotoxicity of -6.1%.
For `Nc1nonc1C(=O)NCCNCc1ccccc1OCc1ccccc1F`, the cytotoxicity was 0.9%.
With `Cc1ccc(C(=O)Nc2ncc(Cc3ccccc3)s2)o1` the cytotoxicity was 51.3% (active).
`CC(=O)Oc1ccc(N2C(=O)CCC2=O)cc1` showed a cytotoxicity of -3.8%.
With `CCOC(=O)c1[nH]c(C)c(C(=O)Nc2ccc(F)cc2)c1C` the cytotoxicity was -5.4%.
Compound `COc1cc(C(=O)Nc2ccc(S(=O)(=O)N3CCCCC3C)cc2)cc(OC)c1OC` (stereo unspecified) has a cytotoxicity of 0.7%.
Work on `CC(C)c1nnc(NC(=O)CCS(=O)(=O)c2nc(-c3cccs3)cc(C(F)(F)F)n2)s1` yielded a cytotoxicity of 43.6%.
Compound `Cc1ccc(NS(=O)(=O)c2cc(C(=O)N3CCOCC3)ccc2C)cc1C` has a cytotoxicity of -4.4%.
`CCCNC(=O)c1ccccc1NS(=O)(=O)c1ccc2c(c1)OCCO2` showed a cytotoxicity of 28.6%.
With `COc1ccc(N(C(=O)c2ccc(S(=O)(=O)N3CCOCC3)cc2)C2C=CS(=O)(=O)C2)cc1` (stereo unspecified) the cytotoxicity was -10.3%.
`c1ccc(Cn2nnnc2CN2CCCC2)cc1` gave a cytotoxicity of -11%.
Work on `COC(=O)c1ccc(CN(c2ccc(C)cc2)S(=O)(=O)c2ccc3c(c2)OCCO3)o1` yielded a cytotoxicity of 7.1%.
`O=C(NCc1ccco1)N1c2ccccc2Sc2ccccc21` gave a cytotoxicity of 7.5%.
With `CSc1nc(N)nc(SCC(=O)OC(C)C)c1C#N` the cytotoxicity was -1.2%.
With `O=C(Nc1ccc(S(=O)(=O)N2CCCCCC2)cc1)c1ccc(Br)o1` the cytotoxicity was 55.5% (active).
In the case of `O=C(Nc1ccc(Nc2ccccc2)cc1)c1ccco1`, the cytotoxicity is reported as 66.8% (active).
`O=C(COc1ccccc1)Nc1ccccc1N1CCCCC1` gave a cytotoxicity of -5.3%.
In the case of `COc1ccc(N2CCN(Cc3cc(=O)oc4ccc(Cl)cc34)CC2)cc1`, the cytotoxicity is reported as -1.6%.
Compound `CSc1ccc(S(=O)(=O)Nc2ccc(N3CCOCC3)c(Cl)c2)cc1` has a cytotoxicity of -2.9%.
Compound `COc1ccc(CN2CCN(S(=O)(=O)c3ccc(NC(C)=O)cc3)CC2)cc1OC` has a cytotoxicity of -2.4%.
Compound `O=C(CCCC(=O)N(CC(=O)NC1CCCC1)Cc1ccc(F)cc1)Nc1ccccn1` has a cytotoxicity of 14.7%.
In the case of `CC(C)C(c1nnnn1C1CCCC1)N1CCc2ccccc21` (stereo unspecified), the cytotoxicity is reported as -8.4%.
Work on `CCCC(=O)Nc1sc2c(c1C#N)CCCC2` yielded a cytotoxicity of 1.4%.
Compound `Oc1ccc(Br)cc1-c1cc(-c2ccccc2F)[nH]n1` has a cytotoxicity of 18%.
For `CCCN(CCC)S(=O)(=O)c1ccc(C(=O)Nc2nnc(-c3cc(OC)cc(OC)c3)o2)cc1`, the cytotoxicity was 52.7% (active).
`CC1C(=O)C(C)C(c2cccs2)NC1c1cccs1` (stereo unspecified) gave a cytotoxicity of -4.9%.
With `Clc1ccc(OCc2nc(-c3ccccn3)no2)c(Br)c1` the cytotoxicity was 13.1%.
In the case of `Cc1ccccc1NC(=O)N1C2CCCC1CC(NC(=O)C1CC1)C2` (stereo unspecified), the cytotoxicity is reported as 54.6% (active).
In the case of `COc1cc2nc(N3CCN(C(=O)C4CCCO4)CC3)nc(N)c2cc1OC` (stereo unspecified), the cytotoxicity is reported as -6.8% and -0.8%.
Work on `Cc1cccn2c(=O)c3cc(C(=O)N4CCc5ccccc54)n(C)c3nc12` yielded a cytotoxicity of 1.3%.
`CC1CCc2nc(NC(=O)Cc3cccs3)sc2C1` (stereo unspecified) showed a cytotoxicity of -16%.
`COc1cc(C(=O)Oc2c(CN3CCOCC3)cc(Cl)c3cccnc23)cc(OC)c1OC` gave a cytotoxicity of 18.4%.
In the case of `O=C(Nc1ccc(O)cc1)c1ccc(C(=O)c2ccccc2)o1`, the cytotoxicity is reported as -1.3%.
In the case of `C/C=C/c1ccc(Oc2nnnn2-c2ccc(C(N)=O)cc2)c(OC)c1`, the cytotoxicity is reported as 1%.
In the case of `COc1ccc(Cl)cc1CN1CCN(c2nc(C)cc(C)c2C#N)CC1`, the cytotoxicity is reported as 22.3%.
`COc1ccc(CNc2nc3c(c(=O)n(Cc4ccc(Cl)cc4)c(=O)n3C)n2C)cc1` showed a cytotoxicity of 32.7%.
Work on `O=C(O)c1ccc(N2CCCCC2)cc1` yielded a cytotoxicity of -1.2%.
`COc1ccc(N2CC(C(=O)NC3CC(C)(C)NC(C)(C)C3)CC2=O)cc1` (stereo unspecified) showed a cytotoxicity of -5%.
In the case of `CCOC(=O)C1=C(C)Nc2nnnn2C1c1cccc(OC)c1OC` (stereo unspecified), the cytotoxicity is reported as -16.1%.
In the case of `O=C(c1c(O)c2ccccc2oc1=O)C1CCC1`, the cytotoxicity is reported as 6.1%.
Compound `COc1ccc(CNC(=O)CSc2nc3nc(C)cc(C)n3n2)cc1` has a cytotoxicity of 1.6%.
Work on `Cc1cccc(S(=O)(=O)c2c(N)n(/N=C/c3ccco3)c3nc4ccccc4nc23)c1` yielded a cytotoxicity of 17.6%.
In the case of `Cc1ccc(-n2ncc(C(=O)N3CCc4ccccc4C3)c2NC(=O)c2ccco2)cc1C`, the cytotoxicity is reported as 80.3% (active).
For `CCNc1nc(NC(C)C)nc(N(C#N)CCOc2ccc(Cl)cc2Cl)n1`, the cytotoxicity was 109% (active).
`COc1ccc(OC)c(Nc2cc(C(=O)NCCCN3CCOCC3)c3ccccc3n2)c1` showed a cytotoxicity of 1.8%.
Compound `Cc1ccc2c(c1)-c1ccccc1S(=O)(=O)N2` has a cytotoxicity of 11.5%.
Work on `CCc1cc2c(N3CCCCC3)ncnc2s1` yielded a cytotoxicity of -10.5%.
In the case of `Cc1cc2c(c(=O)n1CCN(C)C)C(c1ccc(Cl)cc1)C(C#N)=C(N)O2` (stereo unspecified), the cytotoxicity is reported as -10.1%.
For `C=CCn1c(O)c(C2=c3ccccc3=NC2=O)sc1=Nc1ccc(O)cc1`, the cytotoxicity was 117% (active).
Compound `Cc1cc(C(=O)NCCCN2CCOCC2)n(-c2ccccc2)n1` has a cytotoxicity of -11.4%.
`Brc1ccc2ncnc(Nc3ccc(N4CCOCC4)cc3)c2c1` gave a cytotoxicity of -4.9%.
`O=C(Nc1ccccc1C(=O)N1CCCC1)c1cccc(S(=O)(=O)N2CCCCCC2)c1` gave a cytotoxicity of -4.2%.
In the case of `Cc1c(C(=O)OCC2CCCO2)[nH]c2c1C(=O)CC(c1ccc(N(C)C)cc1)C2` (stereo unspecified), the cytotoxicity is reported as 3.2%.
For `O=C(NCc1ccco1)c1sc(=S)n2c1[nH]c(=O)c1ccccc12`, the cytotoxicity was 81.4% (active).
With `Cc1cc(C(=O)OCC(=O)N2CC(C)CC(C)C2)c(C)o1` (stereo unspecified) the cytotoxicity was -1%.
For `Cc1ccc2c(CC(=O)NCc3ccco3)coc2c1C`, the cytotoxicity was 73.2% (active).
For `CCOC(=O)c1ccc(NC(=O)CSc2nnc(-c3cccs3)n2CC)cc1`, the cytotoxicity was 0.1%.
Compound `O=C(CSCc1ccccc1)NC1CCSC1=O` (stereo unspecified) has a cytotoxicity of 11.9%.
Compound `CCCCn1c(SCC(=O)NCc2ccco2)nnc1-c1ccoc1C` has a cytotoxicity of -26.4%.
Work on `CC(=O)Oc1c(Cl)c(N2CCOCC2)c(OC(C)=O)c2ccccc12` yielded a cytotoxicity of -27.5%.
Work on `CC(C)(C)OC(=O)NCCc1nnc(SCC(=O)c2ccc(Cl)cc2)o1` yielded a cytotoxicity of 3.8%.
Compound `CCOC(=O)C1=C(CSc2nc(-c3ccncc3)ccc2C#N)OC(N)=C(C#N)C1c1cccnc1` (stereo unspecified) has a cytotoxicity of 20%.
With `COCCn1c(N)c(C(=O)NCc2cccs2)c2nc3ccccc3nc21` the cytotoxicity was 9.2%.
Work on `CCc1nnc(NC(=O)CSc2nc3c(cc2C#N)CCC3)s1` yielded a cytotoxicity of 33.4%.
`CC(/C=C/c1ccccc1)=N/O` gave a cytotoxicity of -7.4%.
In the case of `CCN(CC)CCCOc1nc(C)nc2c1oc1ccccc12`, the cytotoxicity is reported as 9.8%.
`COc1ccc(OC)c(S(=O)(=O)n2nc(-c3ccccc3)cc2N)c1` showed a cytotoxicity of -10.9%.
Work on `CC(C)OCCCN1C(=O)c2[nH]nc(-c3ccccc3O)c2C1c1cccc(Cl)c1` (stereo unspecified) yielded a cytotoxicity of -4.9%.
`CC1(C)CC(=O)C2=C(C1)NC(SCC(=O)Nc1ccccc1)=C(C#N)C21CCCCC1` gave a cytotoxicity of -9.5%.
`COc1ccc(C(=O)CN2C(=O)NC3(CCCc4ccccc43)C2=O)cc1OC` (stereo unspecified) showed a cytotoxicity of 3.3%.
`Cc1ccc(NC(=O)Cn2c(=O)n(Cc3ccco3)c(=N)c3c4c(sc32)COC(C)(C)C4)cc1` gave a cytotoxicity of 23%.
With `COc1ccc2cc(CN(Cc3ccco3)C(c3nnnn3C3CCCCC3)C(C)C)c(=O)[nH]c2c1` (stereo unspecified) the cytotoxicity was 1.3%.
Work on `CCSc1sccc1C1C(C#N)=C(N)N(c2cccnc2)C2=C1C(=O)CC(C)(C)C2` (stereo unspecified) yielded a cytotoxicity of 30.9%.
In the case of `COc1cc(C2C3C(=O)N(c4ccccc4)C(=O)C3ON2c2ccccc2)ccc1O` (stereo unspecified), the cytotoxicity is reported as 3.7%.
`CCCCOCCCNC(=O)COc1ccccc1` showed a cytotoxicity of -4%.
In the case of `CCn1c(SCC(=O)NCc2ccco2)nc2c1c(=O)n(C)c(=O)n2C`, the cytotoxicity is reported as -20.9%.
For `CCOc1cc2nc(-c3ccc(OC)c(OC)c3)nc(N3CCOCC3)c2cc1OC`, the cytotoxicity was 74.8% (active).
With `COc1ccc(/C(O)=C2/C(=O)C(=O)N(CCCC(=O)O)C2c2ccc(OC)c(OC)c2)cc1` (stereo unspecified) the cytotoxicity was -0.6%.
Work on `N#CC1=C(N)NC(SCC(=O)Nc2ccccc2)=C(C#N)C12CCCC2` yielded a cytotoxicity of 0.4%.
For `CCOC(=O)C1=C(CSc2nc(C)cc(C)c2C#N)OC(N)=C(C#N)C1c1cccs1` (stereo unspecified), the cytotoxicity was -2.2%.
`COc1ccc(-c2n[nH]c(C)c2-c2ccc(Cl)cc2)c(O)c1OC` showed a cytotoxicity of -14.6%.
Work on `Cc1ccc(S(=O)(=O)Cc2ccc(C(=O)N3CCN(c4cc(C)ccc4C)CC3)o2)cc1` yielded a cytotoxicity of 20.6%.
For `Cc1ccc(CNc2ccc3c(c2)OCO3)c(C)c1`, the cytotoxicity was 64.8% (active).
With `CC(=O)c1c(C)[nH]c(C(=O)OCC(=O)Nc2cc(C(F)(F)F)ccc2N2CCOCC2)c1C` the cytotoxicity was 14.5%.
Compound `COc1ccc(C(=O)Nc2cccc(C)c2)cc1S(=O)(=O)N1CCOCC1` has a cytotoxicity of 15.9%.
In the case of `N#CC(C#N)=c1ccc2c(c1)N1C3=C(CCCC3)CC3CCCCC31N=2` (stereo unspecified), the cytotoxicity is reported as 71.7% (active).
Work on `COc1ccccc1NC(=O)C1=C(C)NC(SCC(=O)c2ccccc2)=C(C#N)C1c1ccco1` (stereo unspecified) yielded a cytotoxicity of 27.2%.
With `Cc1ccc(C)c(Oc2nnnn2-c2ccccc2)c1` the cytotoxicity was -2.3%.
Compound `COc1cccc(CN2CCNC(=O)C2CC(=O)O)c1OC` (stereo unspecified) has a cytotoxicity of -4.6%.
With `Cn1c(=O)c2ccccc2n(Cc2ccccc2F)c1=O` the cytotoxicity was 2.5%.

— PubChem BioAssay AID431 (Sanford-Burnham Center for Chemical Genomics, 2006)
